# Test results reported in PubChem BioAssay AID1159580 (chemical genetic matrix, 2015).
# Values joined by “and” are separate entries in the source; they are usually repeats but may differ in a detail not shown here. Equal entries are not always repeated. Screen size: about 5,500 compounds; about 2,000 (36%) were called active. About 18% were inconclusive and are not listed. Rule as the data show it: active = normalized growth mostly below about 0.91 (no sharp cut-off); inconclusive = no clear call, values can overlap the other calls; inactive = mostly above about 0.92. The list shows a part of the results. More than one record can exist for a structure, and the calls need not agree.
# Experiment: chemical genetic growth profiling, strain panel (AID 1159580);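 also: tested at 20 µM; growth read once vehicle control cultures reached saturation at 30 °C; 1 = growth at the plate median or of vehicle wells; lower values mean less growth of the strain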
# Settings: S. cerevisiae deletion strains, growth OD
smiles,measurement,setting,value
Cc1cc2c(C(C)C)c(O)c(O)c(C=O)c2c(O)c1-c1c(C)cc2c(C(C)C)c(O)c(O)c(C=O)c2c1O,normalized growth,"locus YAL013W, strain DEP1, stronger effect = lower value",0.328 (active) and 0.919 (inactive)
same,normalized growth,"locus YAL021C, strain ccr4, stronger effect = lower value",0.423 (active) and 0.368 (active)
same,normalized growth,"locus YAL026C, strain drs2, stronger effect = lower value",0.446 (active) and 0.519 (active)
same,normalized growth,"locus YAL030W, strain snc1, stronger effect = lower value",0.842 (active) and 0.874 (active)
same,normalized growth,"locus YBL061C, strain skt5, stronger effect = lower value",0.762 (active) and 0.747 (active)
same,normalized growth,"locus YBR009C, strain hhf1, stronger effect = lower value",0.779 (active) and 0.854 (active)
same,normalized growth,"locus YBR021W, strain FUR4, stronger effect = lower value",0.953 (inactive) and 0.977 (inactive)
same,normalized growth,"locus YBR023C, strain chs3, stronger effect = lower value",0.715 (active) and 0.692 (active)
same,normalized growth,"locus YBR171W, strain sec66, stronger effect = lower value",0.862 (active) and 0.922 (inactive)
same,normalized growth,"locus YBR229C, strain ROT2, stronger effect = lower value",0.936 (inactive) and 0.948 (inactive)
same,normalized growth,"locus YBR231C, strain swc5, stronger effect = lower value",0.637 (active) and 0.64 (active)
same,normalized growth,"locus YBR279W, strain paf1, stronger effect = lower value",0.778 (active) and 0.751 (active)
same,normalized growth,"locus YCL011C, strain gbp2, stronger effect = lower value",0.819 (active) and 0.854 (active)
same,normalized growth,"locus YCL016C, strain dcc1, stronger effect = lower value",0.842 (active) and 0.831 (active)
same,normalized growth,"locus YCL029C, strain bik1, stronger effect = lower value",0.798 (active) and 0.939 (inactive)
same,normalized growth,"locus YCL061C, strain MRC1, stronger effect = lower value",0.845 (active)
same,normalized growth,"locus YCL069W, strain vba3, stronger effect = lower value",0.813 (active) and 0.879 (active)
same,normalized growth,"locus YCR088W, strain abp1, stronger effect = lower value",0.842 (active) and 0.919 (active)
same,normalized growth,"locus YDL005C, strain med2, stronger effect = lower value",0.971 (inactive)
same,normalized growth,"locus YDL035C, strain GPR1, stronger effect = lower value",0.662 (active) and 0.799 (active)
same,normalized growth,"locus YDL040C, strain nat1, stronger effect = lower value",0.943 (inactive) and 0.953 (inactive)
same,normalized growth,"locus YDL074C, strain BRE1, stronger effect = lower value",0.589 (active) and 0.751 (active)
same,normalized growth,"locus YDL101C, strain DUN1, stronger effect = lower value",0.742 (active) and 0.847 (active)
same,normalized growth,"locus YDL134C, strain PPH21, stronger effect = lower value",0.738 (active) and 0.848 (active)
same,normalized growth,"locus YDL185W, strain tfp1, stronger effect = lower value",0.926 (inactive) and 0.966 (inactive)
same,normalized growth,"locus YDL192W, strain arf1, stronger effect = lower value",0.689 (active) and 0.978 (inactive)
same,normalized growth,"locus YDR001C, strain nth1, stronger effect = lower value",0.881 (active) and 0.925 (inactive)
same,normalized growth,"locus YDR069C, strain doa4, stronger effect = lower value",0.53 (active) and 0.604 (active)
same,normalized growth,"locus YDR101C, strain arx1, stronger effect = lower value",0.849 (active) and 0.943 (inactive)
same,normalized growth,"locus YDR137W, strain rgp1, stronger effect = lower value",0.161 (active) and 0.167 (active)
same,normalized growth,"locus YDR150W, strain NUM1, stronger effect = lower value",0.785 (active) and 0.912 (inactive)
same,normalized growth,"locus YDR159W, strain sac3, stronger effect = lower value",0.653 (active) and 0.717 (active)
same,normalized growth,"locus YDR162C, strain NBP2, stronger effect = lower value",0.342 (active) and 0.819 (active)
same,normalized growth,"locus YDR195W, strain ref2",0.84 (active) and 0.864 (inactive)
same,normalized growth,"locus YDR297W, strain sur2, stronger effect = lower value",0.79 (active) and 0.863 (active)
same,normalized growth,"locus YDR318W, strain mcm21, stronger effect = lower value",0.847 (active) and 0.965 (inactive)
same,normalized growth,"locus YDR334W, strain swr1, stronger effect = lower value",0.477 (active) and 0.674 (active)
same,normalized growth,"locus YDR335W, strain msn5, stronger effect = lower value",0.677 (active) and 0.769 (active)
same,normalized growth,"locus YDR388W, stronger effect = lower value",0.793 (active) and 0.972 (inactive)
same,normalized growth,"locus YDR392W, strain spt3, stronger effect = lower value",0.56 (active) and 0.438 (active)
same,normalized growth,"locus YDR502C, strain sam2, stronger effect = lower value",0.769 (active) and 0.937 (inactive)
same,normalized growth,"locus YEL003W, strain gim4, stronger effect = lower value",0.761 (active) and 0.805 (active)
same,normalized growth,"locus YEL037C, strain rad23, stronger effect = lower value",0.786 (active) and 0.813 (active)
same,normalized growth,"locus YEL061C, strain CIN8 (second series), stronger effect = lower value",0.814 (active) and 0.916 (inactive)
same,normalized growth,"locus YEL061C, strain CIN8, stronger effect = lower value",0.777 (active) and 0.853 (active)
same,normalized growth,"locus YER015W, strain faa2, stronger effect = lower value",0.649 (active) and 0.698 (active)
same,normalized growth,"locus YER016W, strain bim1, stronger effect = lower value",0.849 (active) and 0.883 (active)
same,normalized growth,"locus YER110C, stronger effect = lower value",0.943 (inactive) and 1.02 (inactive)
same,normalized growth,"locus YER111C, strain swi4, stronger effect = lower value",0.456 (active) and 0.668 (active)
same,normalized growth,"locus YER155C, strain BEM2 (second series), stronger effect = lower value",0.674 (active) and 0.758 (active)
same,normalized growth,"locus YER155C, strain BEM2, stronger effect = lower value",0.865 (active) and 0.912 (active)
same,normalized growth,"locus YER167W, strain BCK2, stronger effect = lower value",0.83 (active) and 0.895 (active)
same,normalized growth,"locus YFR010W, strain ubp6, stronger effect = lower value",0.644 (active) and 0.732 (active)
same,normalized growth,"locus YGL078C, strain dbp3, stronger effect = lower value",0.976 (inactive) and 1.01 (inactive)
same,normalized growth,"locus YGL086W, strain mad1, stronger effect = lower value",0.937 (inactive)
same,normalized growth,"locus YGL167C, strain pmr1, stronger effect = lower value",0.868 (active) and 0.833 (active)
same,normalized growth,"locus YGL173C, strain kem1, stronger effect = lower value",0.564 (active) and 0.591 (active)
same,normalized growth,"locus YGL227W, strain vid30, stronger effect = lower value",0.953 (inactive) and 0.989 (inactive)
same,normalized growth,"locus YGL240W, strain doc1, stronger effect = lower value",0.892 (inactive) and 0.952 (inactive)
same,normalized growth,"locus YGL248W, strain PDE1, stronger effect = lower value",0.764 (active) and 0.805 (active)
same,normalized growth,"locus YGL253W, strain hxk2, stronger effect = lower value",0.629 (active) and 0.698 (active)
same,normalized growth,"locus YGR078C, strain PAC10, stronger effect = lower value",0.776 (active)
same,normalized growth,"locus YGR135W, strain pre9, stronger effect = lower value",0.821 (active) and 0.901 (inactive)
same,normalized growth,"locus YGR229C, strain SMI1, stronger effect = lower value",0.126 (active)
same,normalized growth,"locus YGR252W, strain gcn5, stronger effect = lower value",0.806 (inactive) and 0.95 (inactive)
same,normalized growth,"locus YHR013C, strain ard1, stronger effect = lower value",0.651 (active) and 0.608 (active)
same,normalized growth,"locus YHR027C, strain rpn1, stronger effect = lower value",0.56 (active) and 0.593 (active)
same,normalized growth,"locus YHR030C, strain SLT2, stronger effect = lower value",0.64 (active) and 0.992 (inactive) and 0.854 (active)
same,normalized growth,"locus YHR079C, strain IRE1 (second series), stronger effect = lower value",0.841 (active) and 0.953 (inactive)
same,normalized growth,"locus YHR079C, strain IRE1, stronger effect = lower value",1.01 (inactive)
same,normalized growth,"locus YHR094C, strain hxt1, stronger effect = lower value",0.979 (inactive) and 1 (inactive)
same,normalized growth,"locus YHR129C, strain ARP1, stronger effect = lower value",0.731 (active) and 0.811 (active)
same,normalized growth,"locus YHR142W, strain chs7, stronger effect = lower value",0.537 (active) and 0.619 (active)
same,normalized growth,"locus YHR200W, strain rpn10, stronger effect = lower value",0.876 (active) and 0.977 (inactive)
same,normalized growth,"locus YIL066C, strain RNR3, stronger effect = lower value",0.6 (active) and 0.744 (active)
same,normalized growth,"locus YIL073C, strain SPO22, stronger effect = lower value",0.421 (active) and 0.743 (inactive)
same,normalized growth,"locus YIL125W, strain kgd1, stronger effect = lower value",1.05 (inactive) and 0.996 (inactive)
same,normalized growth,"locus YIR030C, strain dcg1, stronger effect = lower value",0.89 (active) and 0.994 (inactive)
same,normalized growth,"locus YJL092W, strain hpr5, stronger effect = lower value",0.799 (active) and 0.852 (active)
same,normalized growth,"locus YJL095W, strain BCK1 (second series), stronger effect = lower value",0.644 (active) and 0.629 (active)
same,normalized growth,"locus YJL095W, strain BCK1, stronger effect = lower value",0.534 (active) and 0.961 (inactive) and 0.744 (active)
same,normalized growth,"locus YJL115W, strain asf1, stronger effect = lower value",0.794 (active) and 0.86 (active)
same,normalized growth,"locus YJL129C, strain trk1, stronger effect = lower value",0.897 (inactive) and 0.937 (inactive)
same,normalized growth,"locus YJL134W, strain LCB3, stronger effect = lower value",0.875 (active) and 0.934 (inactive)
same,normalized growth,"locus YJL154C, strain vps35, stronger effect = lower value",0.857 (active) and 0.853 (active)
same,normalized growth,"locus YJL164C, strain tpk1, stronger effect = lower value",0.774 (active) and 0.762 (active)
same,normalized growth,"locus YJL166W, strain qcr8, stronger effect = lower value",0.75 (active) and 0.82 (active)
same,normalized growth,"locus YJL168C, strain set2, stronger effect = lower value",0.935 (inactive) and 0.981 (inactive)
same,normalized growth,"locus YJL187C, strain SWE1 (second series), stronger effect = lower value",0.553 (active) and 0.71 (active)
same,normalized growth,"locus YJL187C, strain SWE1, stronger effect = lower value",0.804 (active)
same,normalized growth,"locus YJR043C, strain POL32, stronger effect = lower value",0.594 (active) and 0.749 (active)
